The list is not random: actives were taken first. Their share in the collection is about 5.2%.
Tau FP inhib – qHTS for Inhibitors of Tau Fibril Formation, Fluorescence Polarization | Microtubule-associated protein tau (Homo sapiens), P10636 | K18 P301L tau heparin fibrillization, Alexa594 FP, 6 h | Potency, µM (series often up to 57.7 µM), hits mostly inhibitors | 280,000 tested, 0.39% active; also: nearly all actives have a fitted effect of over 55% in size
Target sequence (P10636 561-689 P618L limits assumed): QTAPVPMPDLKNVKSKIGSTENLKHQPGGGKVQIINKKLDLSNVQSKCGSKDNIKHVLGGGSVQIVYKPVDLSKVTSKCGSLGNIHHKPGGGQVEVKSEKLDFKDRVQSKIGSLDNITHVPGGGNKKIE
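K18 P301L tau (15 uM unlabeled/0.24 uM Alexa 594-labeled, final) + compound + heparin 20 uM final; 100 mM NaOAc pH 7; 6 hr 37 C; ThT 30 uM final added, 1 hr RT; FP ex 555/em 632 nm.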
Sfp inh – qHTS Assay for Inhibitors of Bacillus subtilis Sfp phosphopantetheinyl transferase (PPTase). 4'-phosphopantetheinyl transferase ffp (Bacillus subtilis), Q9F4F7. 310,000 tested, 3.5% active. Biochemical Sfp PPTase activity, qHTS. Potency, µM, usual class: inhibitors. AID 1490, 2009;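 also: the enzyme is Sfp with the accession as filed and its product quenches rhodamine fluorescence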
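Reaction rates are the 30-min fluorescence difference (ex 525, em 598 nm) in wells containing 15 nM Sfp, 5 uM rhodamine-CoA and 12.5 uM BHQ-2-YbbR at pH 7.6 with 10 mM MgCl2.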
FBPA coupling cs – qHTS Assay for Inhibitors of Fructose-1,6-bisphosphate Aldolase from Giardia Lamblia: Coupling assay counterscreen | AID 2472, 2010 | coupling enzyme system counterscreen, AmpLite Red fluorescence | activity change, negative = inhibition, % at 58.2 µM, hits read low | 290,000 tested, 0.67% active; in the data active = activity change below about -30%
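Counterscreen lacking aldolase: glyceraldehyde-3-phosphate coupling-enzyme reagent preincubated 10 min at RT with compound (at 57.5 uM final), then substrate/coupling system with AmpLite Red added; fluorescence read at 525/598 nm after 20 min RT.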
Tau fluor cs – Counterscreen qHTS for Inhibitors of Tau Fibril Formation, Fluorescence Polarization | 280,000 tested, 0.93% active | tau K18 P301L Alexa594 fluorescence, heparin fibrillization | Potency, µM (highest dose often 57.7 µM); also: nearly all actives have a fitted effect of over 55% in size
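Human K18 P301L tau (15 uM unlabeled plus 0.24 uM Alexa 594-labeled, final) in 100 mM sodium acetate pH 7 was mixed with compound and 20 uM heparin and incubated 6 hr at 37 C.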
Tau fibril ThT – qHTS for Inhibitors of Tau Fibril Formation, Thioflavin T Binding. Microtubule-associated protein tau (Homo sapiens), P10636. recombinant tau K18 P301L (four-repeat tau fragment), heparin-induced fibrillization, ThT fluorescence. Potency, µM (titrated, usually from 57.4 µM), hits mostly inhibitors. 270,000 tested, 2.1% active. AID 1460, 2008; also: nearly all actives have a fitted effect of over 55% in size
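Heparin-induced fibrillization of the P301L-mutant K18 repeat-domain fragment of human tau was followed by ThT binding in quantitative high-throughput format.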
Numbers stand for hits; 0 = inactive; ? = inconclusive; - = no result given; [ ] = remark or other dose. Unless noted, calls follow the shape of the dose curve; as a rule, active = well fitted curve in the direction sought with a large enough effect; inconclusive = small, poorly fitted or top-dose-only effect, or another doubt; inactive = no such curve, though single readings can be large; an effect the other way counts as inactive or inconclusive.

SMILES	Tau FP inhib	Sfp inh	FBPA coupling cs	Tau fluor cs	Tau fibril ThT
[O-]/C(=C(\C(=S)Nc1ccccc1F)[n+]1ccccc1)c1ccc(-c2ccccc2)cc1	0	18µM	0	0	?
COc1ccc(N(Cc2cccs2)C(=O)COc2cccc(C)c2C)cc1	0	-	-	0	0
CC(C)CC(=O)n1sc(NC(=O)c2ccccc2)nc1=O	?	0	0	0	22µM
Cc1ccc(S(=O)(=O)Nc2cc(C(C(=O)OC(C)C)C(=O)C(F)(F)F)c(O)c3ccccc23)c(C)c1 (stereo not drawn)	0	56.2µM	0	?	?
CCOc1cccc(C(=O)N(Cc2ccc(C)o2)C2CCS(=O)(=O)C2)c1 (stereo not drawn)	0	-	-	0	0
O=C(OCc1cc(=O)n2nc(-c3cccs3)sc2n1)c1ccc(F)cc1	0	-	-	0	?
COc1ccccc1CNC(=O)CCCN1C(=O)CSc2c1c(C)nn2-c1ccccc1	0	-	-	0	0
C=CCNC(=S)/C(=C(/[O-])c1ccc([N+](=O)[O-])cc1)[n+]1ccccc1	?	0	0	0	?
Cc1ccc(N=Nc2c(N)[nH]n3c(=O)c4c(nc23)CCCC4)cc1	0	0	0	0	1.4µM
CCNc1ncc2nc(-c3cccs3)c(=O)n(Cc3cccc(OC)c3)c2n1	-	0	0	-	-
Brc1ccc(-c2cn3c(n2)CCc2ccc4cccnc4c2-3)cc1	0	?	-31	0	?
Nc1c(Cl)cc2c(c1Oc1ccccc1)C(=O)c1ccccc1C2=O	0	0	0	14µM[quencher]	?
Cc1cc(C)c2cc(C(c3nnnn3C3CCCC3)N3CCOCC3)c(=O)[nH]c2c1 (stereo not drawn)	?	56µM	0	0	?
CC(=O)c1cccc(NC(=O)CSc2ccc(-c3ccco3)nn2)c1	-	20µM	-	-	-
COc1ccccc1N=c1oc2cc(O)ccc2cc1C(N)=O	0	0	0	0	?
S=c1[nH]c(-c2ccc(Cl)cc2)cs1	0	11µM	0	0	?
OCC1CCCCN1C(=S)NCc1ccco1 (stereo not drawn)	0	50µM	0	0	0
Cc1nc(N2CCCCC2)c2c(-c3cccs3)csc2n1	0	56µM	0	0	0
COc1ccc(C(=O)N/N=C/c2ccc(N3CCOCC3)o2)cc1OC	0	3.5µM	-35	0	?
Cc1ccc(/C=C/C(=O)NCCc2cccc(Cl)c2)o1	-	20µM	0	-	-
COc1cc([N+](=O)[O-])cc(/C=N/NC(=O)c2ccc(C)nc2)c1O	0	0	0	0	11µM
O=C(CSc1nc2ccccc2n1Cc1c(F)cccc1Cl)N1CCN(c2ccc(F)cc2)CC1	0	-	-	0	0
c1ccc(-c2nc(-c3ccco3)n3ccccc23)cc1	0	7.1µM	0	0	0
Cc1ccc(C(NC(=O)C(C)C)c2cc([N+](=O)[O-])c3cccnc3c2O)cc1 (stereo not drawn)	0	0	0	0	?
c1ccc(CCN(Cc2ccccc2)C2CCN(C3CCCC3)CC2)cc1	0	50.1µM	0	0	0
SMILES	Tau FP inhib	Sfp inh	FBPA coupling cs	Tau fluor cs	Tau fibril ThT
O=c1c(-c2cc(F)cc(F)c2)nc2cnc(N3CCNCC3)nc2n1Cc1cccs1	-	35µM	0	-	-
CCCS(=O)(=O)NCCc1csc2nc(-c3ccc(OC)cc3)nn12	0	-	-	0	0
O=C(O)c1ccc(S(=O)(=O)c2ccc([N+](=O)[O-])cc2[N+](=O)[O-])cc1	-	79µM	0	-	-
Nc1nc(C2C(=O)CCCC2=O)cs1	0	56µM	0	0	0
Nn1cnnc1N/N=C/c1cccc(Cl)c1Cl	-	?	0	-	-
O=C(Nc1cccc2nsnc12)c1ccc(-c2cccc(Cl)c2)o1	0	25.1µM	-39.8	0	?
O=C(Nc1ccc(-c2csc(Nc3ccc(Cl)cc3)n2)cc1)c1cccc(C(F)(F)F)c1	0	0	0	4µM[quencher]	?
Cc1ccc(-c2onc3ccc(C=O)cc23)cc1	?	0	0	?	25µM
C=CC[n+]1c(-c2ccc(OC)cc2)csc1NNC(=O)Nc1ccccc1	0	50µM	0	?	?
O=C(Nc1ccc(OCC(=O)N2CCC(Cc3ccccc3)CC2)cc1)c1ccco1	0	89µM	0	0	?
CN(C(=O)c1c(O)c2ccccc2n(C)c1=O)c1ccccc1	0	0	0	0	0
O=[N+]([O-])c1ccc(C2=NN(c3ccccc3)C(c3ccco3)C2)cc1 (stereo not drawn)	0	0	0	0	5.01µM
CCc1cccc(NC(=O)Nc2cccs2)c1	?	32µM	0	?	?
CC(C)OP(=O)(OC(C)C)C1(NS(=O)(=O)c2ccc(Cl)cc2)C=C(Cl)C(=O)C(Cl)=C1	-	89µM	0	-	-
C=CCN1C(=O)C2(NC(=O)c3ccccc3N2)c2ccccc21 (stereo not drawn)	0	0	0	0	0
Cn1cccc1CC(=O)N/N=C/C=C/c1ccco1	0	14µM	0	0	0
COc1ccc(S(=O)(=O)c2c(Nc3c(C)cccc3C)sc(C(=O)c3ccc(F)cc3)c2N)cc1	0	-	-	0	0
N/C(=N\OC(=O)COc1ccc2ccccc2c1Br)c1cccnc1	0	0	0	?	?
CN1C(=O)/C(=C\C(=O)c2cccs2)c2ccccc21	0	45µM	0	0	?
O=C(NCc1ccccc1)c1ccc2nccnc2c1	0	0	0	0	0
c1ccc(Nc2ncnc3c2oc2ccccc23)cc1	0	79µM	0	0	0
CC1C/C(=C/c2ccncc2)C(=O)/C(=C/c2ccncc2)C1 (stereo not drawn)	?	?	0	0	8.9µM
CC(C)(C)OC(=O)N1CCC(c2c(C(=O)N3CCN(c4ccc(Cl)cc4)CC3)cnn2-c2ccc(F)cc2F)CC1	0	-	-	0	?
CN(CCc1ccc(Cl)c(Cl)c1)CC(O)COc1ccc(NS(C)(=O)=O)cc1 (stereo not drawn)	0	0	-	0	0
COc1cc(/C=C2/SC(=S)N(Cc3ccccc3)C2=O)ccc1O	-	0	0	-	-
SMILES	Tau FP inhib	Sfp inh	FBPA coupling cs	Tau fluor cs	Tau fibril ThT
O=C1CC(N2CCN(c3ccc(O)cc3)CC2)C(=O)N1c1ccc2c(c1)OCO2 (stereo not drawn)	0	40µM	0	0	?
CC(C)OC(=O)CSc1nc(N)c(C#N)c(-c2ccco2)c1C#N	?	56µM	0	?	?
COc1ccccc1NCC(=O)c1ccc(C)c(C)c1	-	0	0	-	-
CCN(CCNCC(O)COCc1ccc(Cl)cc1)c1cccc(C)c1 (stereo not drawn)	0	10µM	0	0	0
CCN(CCN(C)C)C(=O)c1ccc2c(c1NCCO)C(=O)c1ccccc1C2=O	0	?	-37	0	?
Nc1cc(Cl)ccc1Oc1ccccc1	0	0	0	0	0
CC1CCN(S(=O)(=O)c2ccc3nc(Nc4ccc(C#N)cc4)ccc3c2)CC1	14µM	-	-	?	?
Cc1ccc(NS(=O)(=O)c2cccc3nsnc23)cc1	0	0	-38	0	?
CC(C)(C)N1C(=O)c2ccccc2NC(=O)N1Cc1ccccc1	0	0	0	0	0

Bioassay records as filed in PubChem.
